For some of these results: Measured potencies and affinities stand elsewhere. Activity calls are given as the source filed them.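 Rule for the calls, unless noted: active = fluorescence ratio normalized to control raised more than 50% in primary screen plus both repeat runs; inactive = the rest.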
Experiments:
[1] = system: TRPC4 beta (transient receptor potential cation channel C4), mouse; test: activators of mouse TRPC4 channel, confirmation, cell-based, Fluo4 calcium, HEK293 TRPC4beta/mu-opioid, duplicates, 10 µM (AID 2426); details: Fluo4 calcium fluorescence, at 10 µM; active compounds read high;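 for activation: percent rise of integrated ratio over buffer wells lacking compound which define 0%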
[2] = system: transient receptor potential cation channel C4 beta (TRPC4), mouse; test: activators of mouse TRPC4 channel, confirmation, cell-based, second round, Fluo4, HEK293 TRPC4beta/mu-opioid, 1 µM (AID 2461;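 active = primary screen active and over 50% activation in each of two duplicate runs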;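 for activation: 0% = wells without test compound as baseline of integrated fluorescence ratio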); details: Fluo4 calcium fluorescence, at 1 µM; active compounds read high
[3] = system: TRPC4 (transient receptor potential cation channel C4 beta), mouse; test: positive allosteric modulators of mouse TRPC4, confirmation, cell-based, second round, Fluo-4, HEK293 TRPC4beta/mu-opioid, 1 µM (AID 2554;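 active = primary screen hit whose fluorescence ratio, in both repeats, exceeds the weak agonist control mean by 3 SD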); details: DAMGO EC20, Fluo-4 calcium flux, at 1 µM; active compounds read high
[4] = system: TRPC4 beta (transient receptor potential cation channel C4), mouse; test: positive allosteric modulators of mouse TRPC4, confirmation, cell-based, Fluo-4, HEK293 TRPC4beta/mu-opioid (AID 2555;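 active = primary screen hit whose calcium fluorescence ratio, in both repeats, exceeds the weak agonist control mean by 3 SD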); details: DAMGO EC20, Fluo-4 calcium flux, at 10 µM; active compounds read high
[5] = biological target: Short transient receptor potential channel 4 (Mus musculus) (UniProt Q9QUQ5); test: inhibitors of mouse TRPC4 channel, confirmation, cell-based, Fluo4, HEK293 TRPC4beta/mu-opioid (AID 2636;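 active = calcium signal cut by more than 3 SD below the full-agonist control yet still positive, in both repeats and the earlier primary screen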); details: DAMGO, Fluo4 calcium flux, at 10 µM; active compounds read high
[6] = biological target: Short transient receptor potential channel 4 (Mus musculus) (UniProt Q9QUQ5); test: inhibitors of mouse TRPC4 channel, confirmation, cell-based, second round, Fluo4, HEK293 TRPC4beta/mu-opioid, 1 µM (AID 2637;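 active = calcium signal ratio cut to more than 3 SD under the fully stimulated control mean yet still positive, in both repeats and the primary screen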); details: Fluo4 calcium flux, DAMGO, at 1 µM; active compounds read high
[7] = biological target: Short transient receptor potential channel 4 (Mus musculus) (UniProt Q9QUQ5); test: TRPC4 positive allosteric modulators, dose response, cell-based, HEK293 TRPC4/mu-opioid, Fluo-4 calcium, EC20 DAMGO (AID 434941;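 active = earlier screen potentiator hit that boosts the TRPC4 ion channel at some dose, with a dose response; inactive = no potentiation, no dose response, or not a prior hit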;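 note: calcium entry triggered by an EC20 dose of DAMGO at the co-expressed mu-opioid receptor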)
[8] = biological target: Short transient receptor potential channel 4 (Mus musculus) (UniProt Q9QUQ5); test: mouse TRPC4 channel inhibitors, dose response, cell-based, HEK293 TRPC4/mu-opioid, Fluo-4 calcium (AID 434942;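 active = primary screen inhibitor hit that blocks the TRPC4 channel at some tested dose, yielding a dose curve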)
[9] = biological target: Short transient receptor potential channel 6 (Mus musculus) (UniProt Q61143); test: inhibition of mouse TRPC6 channel, confirmation, selectivity assay for TRPC4 inhibitor project, cell-based, HEK293, membrane potential dye, duplicate (AID 434948;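 active = active in primary screen and both duplicates, each dropping signal beyond three positive-control SD with fluorescence still positive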); details: HEK293 TRPC6, membrane potential dye fluorescence, at 10 µM, stimulated with maximal-effect acetylcholine; active compounds read high
[10] = biological target: Short transient receptor potential channel 6 (Mus musculus) (UniProt Q61143); test: activation of mouse TRPC6 channel, confirmation, selectivity assay for TRPC4 activator project, cell-based, HEK293, membrane potential dye, duplicate (AID 434950;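 active = membrane potential signal rise above negative control mean plus 3 SD in both duplicates, also active in the earlier TRPC4 screen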;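 for activation: 0% = buffer only wells and 100% = acetylcholine maximal-effect wells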); details: HEK293 TRPC6, membrane potential fluorescence, at 10 µM; active compounds read high
[11] = biological target: Short transient receptor potential channel 6 (Mus musculus) (UniProt Q61143); test: TRPC6 potentiation by TRPC4 potentiator hits, confirmation, selectivity assay for TRPC4 potentiator project, HEK293 cells, membrane potential dye, duplicate (AID 434952;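 active = compound raising the membrane signal above positive-control mean plus 3 SD in both repeats, and a primary screen hit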); details: HEK293 TRPC6, membrane potential dye fluorescence, at 10 µM, maximal acetylcholine added after compound; active compounds read high
[12] = biological target: Short transient receptor potential channel 4 (Mus musculus) (UniProt Q9QUQ5); test: calcium flux activators in TRPC4/5HT1a cells, counter-screen for TRPC4 activator project, cell-based, second counter screen, HEK293 TRPC4/5HT1a, Fluo-4 (AID 434977;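 active = calcium signal rise above buffer-control mean plus 5 SD in both duplicates, and also a hit in the primary screen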;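 for activation: plate controls were assay buffer for no effect and maximal serotonin response for full effect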); details: Fluo-4 calcium flux, at 10 µM; active compounds read high
[13] = calcium flux inhibitors in TRPC4/5HT1a cells, confirmation, counter-screen for TRPC4 inhibitor project, cell-based, second counter screen, HEK293 TRPC4/5HT1a, Fluo-4 (AID 434978;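 active = primary screen active whose calcium signal fell more than 3 SD beyond the full-serotonin control mean in both duplicate plates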;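 note: serotonin given first at submaximal then at maximal dose after compound preincubation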); details: Fluo-4 calcium flux, at 10 µM, serotonin added to trigger calcium flux; active compounds read high
[14] = system: TRPC4 (mouse), co-expressed with 5HT1a in HEK293; test: calcium flux potentiators in TRPC4/5HT1a cells, confirmation, counter-screen for TRPC4 potentiator project, cell-based, second counter screen, HEK293 TRPC4/5HT1a, Fluo-4 (AID 434979;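 active = signal rise over 3 SD above mean of control wells given weak agonist, in both repeats and first screen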); details: Fluo-4 calcium flux, at 10 µM, serotonin added at its EC20 dose; active compounds read high
[15] = calcium flux activation in mu-opioid HEK293 cells, confirmation, counter-screen for TRPC4 activator project, cell-based, HEK293 mu-opioid receptor line (AID 449723;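 active = hit in primary screen, with calcium signal over 5 SD above buffer well mean in both duplicates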;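 note: counter screen cells carry the mu-opioid receptor alone and lack TRPC4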); details: Fluo-4 calcium fluorescence, at 10 µM; active compounds read high
[16] = calcium flux enhancement in mu-opioid HEK293 cells, confirmation, counter-screen for TRPC4 allosteric potentiator project, cell-based, HEK293 mu-opioid receptor line (AID 449724;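 active = calcium signal rise more than 3 SD above the low-dose agonist control mean, in both duplicate plates and the primary screen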); details: Fluo-4 calcium flux, at 10 µM, compound added before EC20 DAMGO stimulus; active compounds read high

Sequence of Short transient receptor potential channel 6 (Mus musculus) (Q61143 whole entry, looked up): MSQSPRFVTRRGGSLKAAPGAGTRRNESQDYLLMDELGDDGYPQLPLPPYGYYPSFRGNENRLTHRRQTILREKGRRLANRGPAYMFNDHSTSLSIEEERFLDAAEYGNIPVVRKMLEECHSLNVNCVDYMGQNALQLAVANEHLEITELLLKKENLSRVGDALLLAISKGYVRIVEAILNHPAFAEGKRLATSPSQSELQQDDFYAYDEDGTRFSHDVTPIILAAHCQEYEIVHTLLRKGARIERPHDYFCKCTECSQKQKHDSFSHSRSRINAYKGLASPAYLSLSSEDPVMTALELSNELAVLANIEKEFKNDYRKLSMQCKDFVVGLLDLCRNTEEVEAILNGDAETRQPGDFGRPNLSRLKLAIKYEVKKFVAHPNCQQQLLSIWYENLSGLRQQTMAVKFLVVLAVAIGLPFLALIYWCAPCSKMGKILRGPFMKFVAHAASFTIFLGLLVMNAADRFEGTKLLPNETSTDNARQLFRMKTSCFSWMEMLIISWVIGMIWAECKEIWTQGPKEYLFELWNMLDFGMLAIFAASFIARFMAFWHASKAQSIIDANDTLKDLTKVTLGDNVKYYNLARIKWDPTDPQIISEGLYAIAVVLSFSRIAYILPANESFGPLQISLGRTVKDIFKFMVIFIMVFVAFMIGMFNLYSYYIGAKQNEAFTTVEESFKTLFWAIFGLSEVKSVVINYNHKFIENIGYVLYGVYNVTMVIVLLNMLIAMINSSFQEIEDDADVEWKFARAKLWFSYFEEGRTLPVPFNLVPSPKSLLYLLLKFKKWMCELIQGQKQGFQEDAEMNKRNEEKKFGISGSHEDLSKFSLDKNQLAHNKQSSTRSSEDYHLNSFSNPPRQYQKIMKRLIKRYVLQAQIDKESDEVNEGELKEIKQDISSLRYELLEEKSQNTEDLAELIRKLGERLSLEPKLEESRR
Sequence of Short transient receptor potential channel 4 (Mus musculus) (Q9QUQ5 whole entry, looked up): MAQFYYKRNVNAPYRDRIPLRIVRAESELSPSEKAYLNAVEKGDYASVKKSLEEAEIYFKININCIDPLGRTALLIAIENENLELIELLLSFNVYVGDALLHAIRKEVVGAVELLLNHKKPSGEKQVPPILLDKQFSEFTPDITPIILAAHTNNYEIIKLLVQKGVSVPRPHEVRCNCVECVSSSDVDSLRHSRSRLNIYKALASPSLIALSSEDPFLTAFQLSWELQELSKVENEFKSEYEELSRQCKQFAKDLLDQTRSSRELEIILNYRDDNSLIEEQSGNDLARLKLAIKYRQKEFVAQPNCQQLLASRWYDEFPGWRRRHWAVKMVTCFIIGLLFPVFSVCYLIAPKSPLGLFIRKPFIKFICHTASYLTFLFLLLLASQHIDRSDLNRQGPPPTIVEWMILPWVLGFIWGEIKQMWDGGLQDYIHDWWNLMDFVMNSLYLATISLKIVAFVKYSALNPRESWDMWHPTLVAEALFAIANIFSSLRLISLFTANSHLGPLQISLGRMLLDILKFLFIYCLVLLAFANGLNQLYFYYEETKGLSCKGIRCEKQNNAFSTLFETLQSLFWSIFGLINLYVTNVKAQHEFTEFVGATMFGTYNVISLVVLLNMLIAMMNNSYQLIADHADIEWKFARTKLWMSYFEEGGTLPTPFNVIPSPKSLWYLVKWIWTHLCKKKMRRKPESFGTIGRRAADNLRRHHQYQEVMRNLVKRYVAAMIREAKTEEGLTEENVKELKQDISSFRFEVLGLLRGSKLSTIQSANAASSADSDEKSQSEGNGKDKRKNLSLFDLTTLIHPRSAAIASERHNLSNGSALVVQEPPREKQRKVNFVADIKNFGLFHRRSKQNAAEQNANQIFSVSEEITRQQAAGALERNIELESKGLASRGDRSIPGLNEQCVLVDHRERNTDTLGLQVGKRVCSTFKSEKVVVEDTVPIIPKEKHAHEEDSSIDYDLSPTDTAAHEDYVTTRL

O=C(O)c1ccc(-c2ccc(/C=N/Nc3ccc([N+](=O)[O-])cc3)o2)cc1
inactive: outcome [2] | outcome [3] | outcome [5] | outcome [6] | outcome [7] | outcome [8] | outcome [9] | outcome [11] | outcome [13] | outcome [14] | outcome [16]
active: activation [1] 120% | potentiation [4] 11% | activation [10] 442% | activation [12] 111% | activation [15] 106%

COc1ccc(C(CNC(=O)c2cc(C)on2)N(C)C)cc1 (stereo not drawn)
inactive: outcome [2] | outcome [3] | outcome [4] | outcome [5] | outcome [6] | outcome [7] | outcome [8] | outcome [9] | outcome [11] | outcome [12] | outcome [13] | outcome [14] | outcome [15] | outcome [16]
active: activation [1] 199% | activation [10] 27.5%

Cc1sc(NC(=O)c2ccccc2)c(C(=O)NCCN(C)C)c1C
active: activation [1] 128% | activation [12] 12.1%
inactive: outcome [2] | outcome [3] | outcome [4] | outcome [5] | outcome [6] | outcome [7] | outcome [8] | outcome [9] | outcome [10] | outcome [11] | outcome [13] | outcome [14] | outcome [15] | outcome [16]

CCCCN(CC)CCCNC(=O)c1csc2c1CCCCC2
active: activation [1] 211% | activation [10] 66.5% | activation [12] 78.6%
inactive: outcome [2] | outcome [3] | outcome [4] | outcome [5] | outcome [6] | outcome [7] | outcome [8] | outcome [9] | outcome [11] | outcome [13] | outcome [14] | outcome [15] | outcome [16]

O=C(NC1CC1)C1=C[C@H](c2csc3ccccc23)C[C@H](OCc2ccc(CO)cc2)O1
inactive: outcome [1] | outcome [2] | outcome [3] | outcome [4] | outcome [5] | outcome [6] | outcome [7] | outcome [8] | outcome [9] | outcome [11] | outcome [12] | outcome [13] | outcome [14] | outcome [15] | outcome [16]
active: activation [10] 35.5%

O=C(CC1C(=O)NCCN1Cc1cccc(Oc2ccccc2)c1)NCCc1ccccn1 (stereo not drawn)
active: activation [1] 99% | activation [12] 42.3%
inactive: outcome [2] | outcome [3] | outcome [4] | outcome [5] | outcome [6] | outcome [7] | outcome [8] | outcome [9] | outcome [10] | outcome [11] | outcome [13] | outcome [14] | outcome [15] | outcome [16]

CCn1c(=O)c(C(=O)NNC(=O)c2ccccc2F)c(O)c2ccccc21
active: activation [1] 126% | activation [12] 111% | activation [15] 34%
inactive: outcome [2] | outcome [3] | outcome [4] | outcome [5] | outcome [6] | outcome [7] | outcome [8] | outcome [9] | outcome [10] | outcome [11] | outcome [13] | outcome [14] | outcome [16]

OCC1(CC2CCCCO2)CCN(Cc2ccccc2-c2ccco2)CC1 (stereo not drawn)
inactive: outcome [1] | outcome [2] | outcome [3] | outcome [4] | outcome [5] | outcome [6] | outcome [7] | outcome [8] | outcome [9] | outcome [10] | outcome [11] | outcome [12] | outcome [13] | outcome [14] | outcome [15] | outcome [16]

CN(C)CCCN(C(=O)c1ccc(S(=O)(=O)N2CCc3ccccc32)cc1)c1nc2ccc(F)cc2s1
active: activation [1] 79%
inactive: outcome [2] | outcome [3] | outcome [4] | outcome [5] | outcome [6] | outcome [7] | outcome [8] | outcome [9] | outcome [10] | outcome [11] | outcome [12] | outcome [13] | outcome [14] | outcome [15] | outcome [16]

NC1=NC2(CCN(Cc3ccccc3)CC2)n2c(nc3ccccc32)N1
inactive: outcome [2] | outcome [3] | outcome [4] | outcome [5] | outcome [6] | outcome [7] | outcome [8] | outcome [9] | outcome [10] | outcome [11] | outcome [12] | outcome [13] | outcome [14] | outcome [15] | outcome [16]
active: activation [1] 54%

CC(C)C1CC(CCNCc2ccc3c(c2)OCO3)(c2ccccc2)CCO1 (stereo not drawn)
inactive: outcome [2] | outcome [3] | outcome [4] | outcome [5] | outcome [6] | outcome [7] | outcome [8] | outcome [9] | outcome [11] | outcome [13] | outcome [14] | outcome [15] | outcome [16]
active: activation [1] 96% | activation [10] 64% | activation [12] 5.88%

CC(=O)NC(CC(=O)NCC(c1ccco1)N(C)C)c1ccccc1 (stereo not drawn)
inactive: outcome [3] | outcome [4] | outcome [5] | outcome [6] | outcome [7] | outcome [8] | outcome [9] | outcome [10] | outcome [11] | outcome [12] | outcome [13] | outcome [14] | outcome [15] | outcome [16]
active: activation [1] 98% | activation [2] 78%

CCCN(CCC)CCCNC(=O)c1ccc2c(Cl)c3c(nc2c1)CCC3
active: activation [1] 90% | activation [2] 89% | activation [10] 27% | activation [12] 105%
inactive: outcome [3] | outcome [4] | outcome [5] | outcome [6] | outcome [7] | outcome [8] | outcome [9] | outcome [11] | outcome [13] | outcome [14] | outcome [15] | outcome [16]

From PubChem BioAssay
